MLL AF4-AF9 inh = MLL-AF4/AF9 protein interaction inhibition | P42568 | AlphaScreen, biotin-AF4 peptide binding to FLAG-AF9 | inhibition, % at 10 µM | 0.47% of 350,000 active | AID 651704;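 active = every replicate reaching a set inhibition limit, whatever the replicate mean, cut at about 25% in these data; inconclusive = mean inhibition reaches that limit but some replicates miss it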
Target sequence (P42568 whole entry, looked up): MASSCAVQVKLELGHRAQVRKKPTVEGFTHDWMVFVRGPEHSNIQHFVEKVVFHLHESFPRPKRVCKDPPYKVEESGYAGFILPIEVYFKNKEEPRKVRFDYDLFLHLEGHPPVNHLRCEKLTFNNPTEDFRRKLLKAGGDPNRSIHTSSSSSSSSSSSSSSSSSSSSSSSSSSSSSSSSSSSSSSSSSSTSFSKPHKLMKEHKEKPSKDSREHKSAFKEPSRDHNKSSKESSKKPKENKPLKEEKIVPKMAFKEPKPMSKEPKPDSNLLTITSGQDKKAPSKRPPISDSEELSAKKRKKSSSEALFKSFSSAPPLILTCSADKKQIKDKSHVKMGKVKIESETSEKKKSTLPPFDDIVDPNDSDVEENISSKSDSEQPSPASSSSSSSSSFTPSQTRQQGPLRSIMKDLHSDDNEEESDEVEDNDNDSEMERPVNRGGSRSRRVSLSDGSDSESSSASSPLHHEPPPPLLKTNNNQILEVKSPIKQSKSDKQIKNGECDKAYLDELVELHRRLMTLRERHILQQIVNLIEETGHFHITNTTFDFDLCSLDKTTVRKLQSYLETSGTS
Wnt act = activates Wnt/beta-catenin signaling in a reporter cell assay; activator, plate reader; activation, % at 9.35 µM; 1.2% of 300,000 active; in the data active = activation above about 30%, passing the limit was not always enough; inconclusive = no clear call, values can overlap the other calls
SMARCA2 act = SMARCA2 function activation, primary screen; 1% of 370,000 active; activation, % at 9.1 µM; MG213 cells, MMTV-luciferase reporter, dexamethasone, overnight; AID 652017; in the data active = activation above about 7.8%
esBAF inh = blocks esBAF chromatin remodeling in mouse ES cells; Bmi1-luciferase knock-in reporter, 24 h; 100% = twice the neutral-well signal; reporter increase, % at 12.5 µM; 2% of 350,000 active; AID 602393; in the data active = activation above about 40%; inconclusive = no clear call, values can overlap the other calls;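 note: a rise in the Bmi1 reporter signal indicates esBAF inhibition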
FGF22 binding = shifts melting point of recombinant human FGF22 | Q9HCT0 | recombinant FGF22 thermal shift, SYPRO orange fluorescence; percent of sucrose octasulfate shift, DMSO zero | activity (Tm shift, normalised), % at 9.99 µM | 1.5% of 340,000 active;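 active = mean Tm shift, scaled 0 neutral to 100 positive control, at about 1.3% or above, every replicate too, limit read from the data; inconclusive = no clear call, values can overlap the other calls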
Target sequence (Q9HCT0 whole entry, looked up): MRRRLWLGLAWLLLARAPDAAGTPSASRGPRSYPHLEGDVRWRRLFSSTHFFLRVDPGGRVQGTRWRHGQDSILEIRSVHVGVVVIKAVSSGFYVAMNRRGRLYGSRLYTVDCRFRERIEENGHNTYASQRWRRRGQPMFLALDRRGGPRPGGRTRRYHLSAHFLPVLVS
MITF act = MITF TRPM1 promoter activation in melanoma cells; SK-MEL-5 TRPM1-promoter luciferase, 24 h; % of positive control, neutral wells = 0; activation, % at 12.5 µM; 0.75% of 300,000 active; AID 588334;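 active = mean activation of at least 80% with every replicate also reaching 80%; inconclusive = mean reaches 80% but some replicate falls short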
Large screens that a line does not name were inactive. An excerpt weighted towards active compounds, which were near 4.3% of everything screened.

O=C(N/N=C/c1ccc(Cl)cc1Cl)c1ccc2nc[nH]c2c1	none
COc1ccc(C(=O)N2CCN(c3ccc(F)cc3)CC2)cc1S(=O)(=O)NC1CC1	esBAF inh 50
CCOc1ccccc1Cn1c(=O)sc2ccccc21	FGF22 binding 43.1 (no result: esBAF inh)
O=C(C[C@@H]1C[C@H]2c3cc(NS(=O)(=O)c4ccc(F)cc4)ccc3O[C@H]2[C@@H](CO)O1)NCc1ccccc1	none (no result: Wnt act, SMARCA2 act, MITF act)
C/C(=N\NC(=O)c1cccc(N/N=C(\C)c2ccco2)c1)c1ccco1	none (no result: esBAF inh)
COC(=O)c1ccc2c(c1)N(C)CCS2	none
Fc1ccccc1C1CCN(Cc2nc(CC3CC3)no2)C1 (stereo not drawn)	Wnt act 44 (no result: esBAF inh)
COc1ccc(NC(=O)Nc2ccccc2SC)cc1	Wnt act 39.6
O=C(C[C@@H]1CC[C@@H]2[C@H](COC[C@H](O)CN2Cc2ccc3c(c2)OCO3)O1)N1CCCCC1	none (no result: MLL AF4-AF9 inh, Wnt act, SMARCA2 act, MITF act)
Cc1cc(Cl)ccc1OCC(=O)Nc1ccccc1CO	esBAF inh 42 (no result: MLL AF4-AF9 inh, FGF22 binding)
O=C(NC1CCCCCC1)C(=S)NC1CCCCC1	Wnt act 33 (no result: esBAF inh)
O=C(Cc1csc(NC(=O)Nc2ccc(Cl)cc2)n1)NCc1ccccn1	esBAF inh 45
CCOc1ccc(/C=N/Nc2ccccc2)cc1	none
N#CCC(=O)N/N=C\c1ccccc1OC/C=C/c1ccccc1	esBAF inh 64
C#CCn1c(=NC(=O)c2ccc(Cl)s2)sc2cccc(OC)c21	esBAF inh 50
COc1ccc(/C=N/Nc2nc3ccccc3o2)cc1O	Wnt act 62 (no result: MLL AF4-AF9 inh, FGF22 binding)
N#C/C(=N\Nc1ccccc1)C(=N)N1CCCCCC1	Wnt act 42 (no result: MLL AF4-AF9 inh)
COc1cc(/C=N/Nc2ccc(C(=O)O)cc2)cc(OC)c1OC	esBAF inh 56, MITF act inconclusive
O=C(Nc1ccc(Cl)cc1)Nc1ccccc1C(=O)N1CCCC1	none (no result: MLL AF4-AF9 inh, Wnt act, esBAF inh, FGF22 binding, MITF act)
CCn1ccc(C(=O)Nc2cccc(Cl)c2)n1	none (no result: Wnt act, esBAF inh)
COc1ccc(S(=O)(=O)N2CCN(Cc3c[nH]c4ccccc34)CC2)cc1	none (no result: MLL AF4-AF9 inh, FGF22 binding)
C/C(=N\NC(=O)c1cccc(N/N=C(\C)c2cc(O)ccc2O)c1)c1cc(O)ccc1O	FGF22 binding 43 (no result: esBAF inh)
COc1ccc2[nH]cc(C(=O)CNc3nc(C)cs3)c2c1	Wnt act 42, esBAF inh 70 (no result: MLL AF4-AF9 inh, FGF22 binding, MITF act)
O=C(CSc1nnnn1C1CCCCC1)Nc1cccc(NC(=O)c2ccco2)c1	Wnt act 60 (no result: MLL AF4-AF9 inh, FGF22 binding)
COc1ccc(S(=O)(=O)N(C)C[C@@H]2Oc3ccc(NS(=O)(=O)c4ccccc4)cc3CC(=O)N([C@H](C)CO)C[C@@H]2C)cc1	none (no result: Wnt act, SMARCA2 act, MITF act)
S=C(Nc1ccc2c(c1)OCO2)Nc1ccc2c(c1)OCO2	esBAF inh 51
CC(=O)N(c1ccccc1)c1nnc(-c2cnc(C)cn2)s1	MITF act 98 (no result: esBAF inh)
COc1ccc(NC(=S)Nc2ccc(OC(F)F)cc2)cn1	FGF22 binding 43 (no result: esBAF inh)
Cc1cccc(C)c1NC(=O)C1(N2C(=O)CC2c2ccccc2)CCCCC1 (stereo not drawn)	FGF22 binding 44 (no result: esBAF inh)
CO[C@@H]1CN(C)C(=O)c2cc(NC(=O)c3ccccc3)ccc2OC[C@H](C)N(C(=O)CN(C)C)C[C@@H]1C	none (no result: Wnt act, SMARCA2 act, MITF act)
CNc1ccc2nnc(C(F)(F)C(F)(F)C(F)(F)F)n2n1	FGF22 binding 43.1
COCCNC(=O)C[C@H]1C[C@H]2c3cc(NC(=O)c4ccc5c(c4)OCO5)ccc3O[C@H]2[C@@H](CO)O1	none (no result: Wnt act, SMARCA2 act, MITF act)
Cc1ccc(NC(=O)C2CCCC2)c(Br)c1	none (no result: MITF act)
Cc1c(C(=O)Nc2nc3ccccc3[nH]2)oc2ccccc12	none (no result: esBAF inh)
CS(=O)(=O)c1ccc(Cl)c(NC(=O)CSc2nnc3n2CCCCC3)c1	FGF22 binding 43.8 (no result: MITF act)
Cc1csc(NC(=O)CCSCCc2ccccn2)n1	MLL AF4-AF9 inh 42
NC(=O)c1ccc(-c2noc(-c3cccc(Cl)c3)n2)cc1	Wnt act 36.4, MITF act 125.4
O=C(COC(=O)c1ccc([N+](=O)[O-])s1)NC(=O)NCc1ccccc1	FGF22 binding 43
CO[C@H]1CN(C)C(=O)c2ccc(NS(C)(=O)=O)cc2OC[C@H](C)N(C(=O)C2CCCCC2)C[C@@H]1C	none (no result: Wnt act, SMARCA2 act, FGF22 binding, MITF act)
C/C(=N\NC(=O)COc1ccccc1[N+](=O)[O-])c1cccs1	Wnt act 35.0, esBAF inh 53.5
COc1cccc2c(=O)c3ccccc3oc12	esBAF inh 65.6, MITF act inconclusive
CN1CCN(C(=O)c2cnn(-c3ccccc3)c2NC(=O)c2ccccc2)CC1	FGF22 binding 43 (no result: esBAF inh)
C[C@@H]1CN([C@H](C)CO)C(=O)c2cc(Br)cnc2O[C@H]1CN(C)C(=O)Nc1ccc(F)cc1	none (no result: Wnt act, SMARCA2 act, MITF act)
O=C1CSC(=S)N1N=Cc1ccc(OCc2ccccc2)cc1	esBAF inh 50 (no result: MITF act)
COc1cc(/C=N/NC(=O)CNC(=O)c2ccccc2)ccc1OC(=O)c1cccs1	Wnt act 33 (no result: MLL AF4-AF9 inh, FGF22 binding)
N#C/C(=C\c1ccc(-c2nc3ccccc3s2)o1)C(N)=O	Wnt act 44 (no result: esBAF inh, MITF act)
COCC(=O)N1C[C@H](C)[C@H](OC)CN(C)C(=O)c2cc(NC(=O)c3ccccc3)ccc2OC[C@@H]1C	none (no result: Wnt act, SMARCA2 act, MITF act)
COCC(=O)Nc1ccc2c(c1)C(=O)N(C)C[C@H](OC)[C@H](C)CN(C(C)=O)[C@H](C)CO2	none (no result: Wnt act, SMARCA2 act, MITF act)
CCCC(=O)Nc1ccc2c(c1)C(=O)N(C)C[C@H](OC)[C@@H](C)CN(C(=O)C1CCCC1)[C@H](C)CO2	none (no result: Wnt act, SMARCA2 act, MITF act)
Cn1c(N)c(C(=O)Nc2ccccc2)c(=O)[nH]c1=O	none (no result: MLL AF4-AF9 inh, esBAF inh, MITF act)
CC1(C)CC(=O)C=C(c2cc3ccccc3s2)C1	none
CCCC1(C)SC(NC(C)=O)=NN1C(C)=O (stereo not drawn)	none (no result: MLL AF4-AF9 inh, FGF22 binding)
C[C@H]1CN([C@@H](C)CO)C(=O)c2cccc(NC(=O)Nc3ccc(F)cc3)c2O[C@@H]1CN(C)Cc1ccccc1	none (no result: Wnt act, SMARCA2 act, MITF act)
c1ccc2c(Cn3nnc4ccccc43)cccc2c1	none (no result: MLL AF4-AF9 inh, Wnt act, FGF22 binding)
C[C@@H]1CCCCO[C@H](CN(C)Cc2ccncc2)[C@@H](C)CN([C@@H](C)CO)C(=O)c2cc(NC(=O)Nc3cccc4ccccc34)ccc2O1	none (no result: Wnt act, SMARCA2 act, MITF act)
CN(C)C(=O)C[C@@H]1CC[C@@H]2[C@H](COC[C@H](O)CN2C(=O)C2CC2)O1	none (no result: Wnt act, SMARCA2 act, MITF act)
CCNC(=O)C[C@@H]1C=C[C@@H](NC(=O)C2CCOCC2)[C@H](CO)O1	none (no result: Wnt act, SMARCA2 act, MITF act)
CCc1nc(NC(C)(C)C)c2cnn(-c3ccccc3)c2n1	esBAF inh 74, MITF act inconclusive
O=C(Nc1ccc(Cl)c(Cl)c1)N1CC=CCC1	esBAF inh 100 (no result: MLL AF4-AF9 inh, Wnt act, FGF22 binding)
Nc1nc(SCC(=O)N2CCc3ccccc3C2)[nH]c(=O)c1-c1ccccc1	esBAF inh 56 (no result: MLL AF4-AF9 inh, FGF22 binding)
CC(C)CC(=O)Nc1ccc(-c2cn3ccsc3n2)cc1	none (no result: MLL AF4-AF9 inh, Wnt act, FGF22 binding)
